Source: PubChem BioAssay AID1619 (SRMLSC, 2009)
About 830 (0.38%) of roughly 220,000 compounds were called active. These entries were drawn from the full list. Entries with a potency or affinity are not part of this list. Values without a mark were called inactive.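 The calls were made as follows: active = compound inhibiting the enzyme by more than half at any dose during confirmatory dose-response retesting; inconclusive = strong single-dose inhibitors picked by rank but not retested; inactive = the rest.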

These compounds were tested against Leucine aminopeptidase (Plasmodium falciparum (isolate 3D7)) (UniProt Q8IL11) (assay: P. falciparum M17LAP inhibitors, primary screen, biochemical, fluorogenic H-Leu-NHMec substrate, 1536-well (AID 1619;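 also: plate controls were full reaction with DMSO carrier for no effect and no enzyme background for full effect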)). Conditions: recombinant M17LAP, H-Leu-NHMec fluorogenic kinetic assay; at 30 µM; stronger effect = higher value.
Leucine aminopeptidase (Plasmodium falciparum (isolate 3D7)), sequence (Q8IL11 whole entry, looked up): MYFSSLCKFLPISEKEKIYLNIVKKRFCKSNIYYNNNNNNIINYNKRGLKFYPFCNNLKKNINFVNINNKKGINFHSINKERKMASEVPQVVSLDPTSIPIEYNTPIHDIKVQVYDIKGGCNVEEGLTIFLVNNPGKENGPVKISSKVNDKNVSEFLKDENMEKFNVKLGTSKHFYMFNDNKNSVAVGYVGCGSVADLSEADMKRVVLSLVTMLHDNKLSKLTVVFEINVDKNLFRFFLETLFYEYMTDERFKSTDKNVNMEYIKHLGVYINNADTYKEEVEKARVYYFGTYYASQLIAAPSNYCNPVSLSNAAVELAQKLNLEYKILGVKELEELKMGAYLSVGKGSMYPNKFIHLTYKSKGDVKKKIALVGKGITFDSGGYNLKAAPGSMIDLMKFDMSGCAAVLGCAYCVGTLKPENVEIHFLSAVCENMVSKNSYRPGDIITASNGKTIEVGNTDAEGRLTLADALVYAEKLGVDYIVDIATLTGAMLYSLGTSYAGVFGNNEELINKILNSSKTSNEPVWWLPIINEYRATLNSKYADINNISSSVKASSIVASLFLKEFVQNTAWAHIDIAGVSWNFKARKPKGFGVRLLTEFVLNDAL
In the case of Cc1ccc(C)c2nc(SCC(=O)N3CCCc4ccccc43)c(C#N)cc12, the inhibition was -4.2%.
Compound CC(=O)NCC(=O)N1CCCC(C(=O)c2ccc(-c3ccccc3)c(F)c2)C1 (stereo not given) has an inhibition of -3.83%.
With Cc1cc(Nc2ccc([N+](=O)[O-])cc2)nc2ccccc12 the inhibition was 13.7%.
For CC(C)(C)c1ccc(Oc2ccc(NC(=O)C3CC=CCC3C(=O)O)cc2)cc1 (stereo not given), the inhibition was 3.52%.
CCOc1ccc(NS(=O)(=O)c2ccc(NC(=O)[C@@H]3CCCC[C@@H]3C(=O)O)cc2)cc1 showed an inhibition of 42.4%.
Work on CC1=C(C)CC(C(=O)Nc2ccc(C(N)=O)cc2)C(C(=O)O)C1 (stereo not given) yielded an inhibition of 20.2%.
CCOc1ccc(NC(=O)C2C3CC/C=C\CCC32)cc1 (stereo not given) was tested, and the inhibition was 4.68%.
With CC(C)OC(=O)C1CC=CCC1C(=O)Nc1ccc(Cl)cc1 (stereo not given) the inhibition was 2.15%.
For CCOc1ccc(NC(=O)C2CC(=O)OC2c2ccccc2)cc1 (stereo not given), the inhibition was -1.92%.
In the case of CC(=O)c1ccn(S(=O)(=O)c2ccc(Cl)cc2)c1, the inhibition was 9.38%.
CC(=O)Nc1ccc(NC(=O)C2CCCN(c3nnc(-n4cccc4)s3)C2)cc1 (stereo not given) showed an inhibition of 4.4%.
CCNC(=O)NCc1c(C)c(C)n(Cc2ccccc2)c1-n1cccc1 showed an inhibition of 4.1%.
Compound CCOc1ccc2[nH]cc(C(=O)NCCCN3CCOCC3)c(=O)c2c1 has an inhibition of 4.64%.
In the case of CCCCN1CNC(=S)N(CCc2ccc(OCC)c(OCC)c2)C1, the inhibition was 4.53%.
Cc1nnc(SCC(=O)NCc2ccc3c(c2)OCO3)n1C gave an inhibition of -1.94%.
In the case of Cn1c(SCC(=O)c2ccc3c(c2)OCO3)nnc1C1COc2ccccc2O1 (stereo not given), the inhibition was 10.4%.
For C=CCn1c(SCC(=O)NCc2ccc3c(c2)OCO3)nnc1C1CCCCC1, the inhibition was 20.8%.
C=CCn1c(SCC(=O)Nc2cc(C)on2)nnc1C1COc2ccccc2O1 (stereo not given) gave an inhibition of 9.81%.
With O=c1[nH][nH]cc1C=Nc1ccccc1Cl the inhibition was 2.22%.
For Clc1ccc(OCc2nc(-c3ccncc3)no2)cc1, the inhibition was 0.59%.
COc1ccc(-c2[nH]n(-c3ccc([N+](=O)[O-])cc3)c(=O)c2C=NCc2ccncc2)cc1 showed an inhibition of -8.57%.
With CC(C)COC(=O)Nc1ccc(C(=O)O)cc1 the inhibition was 13.3%.
In the case of Cc1cc(C(F)F)n2nc(C(=O)Nc3ccccc3F)nc2n1, the inhibition was 1.81%.
Compound O=C(O)CCCCCN1C(=O)/C(=C\c2cn(-c3ccccc3)nc2-c2cccs2)SC1=S has an inhibition of -1.95%.
O=C(O)CCCN1C(=O)/C(=C/c2cn(-c3ccccc3)nc2-c2cccs2)SC1=S gave an inhibition of 7.34%.
Cn1c(=O)c(-c2cc(Br)ccc2N)nc2ccccc21 was tested, and the inhibition was 9.54%.
CCOC(=O)c1c(NC(=O)c2ccoc2C)sc2c1CCC2 showed an inhibition of 16.6%.
With COC(=O)c1c(NC(=O)c2ccoc2C)sc2c1CCC2 the inhibition was -15.6%.
NC(=O)c1c(NC(=O)C2CCCO2)sc2c1CCC2 (stereo not given) showed an inhibition of 40%.
NC(=O)c1c(NC(=O)C2CCCO2)sc2c1CCCC2 (stereo not given) gave an inhibition of 25.2%.
In the case of O=c1cc(-c2ccc([N+](=O)[O-])cc2)c2cc3c(cc2[nH]1)OCCO3, the inhibition was 0.51%.
Work on CCc1cccc(C)c1NC(=S)N(CCN(C)C)C(C)c1cccnc1 (stereo not given) yielded an inhibition of 3.46%.
Compound CSc1nnc(-c2sc3cc(C(F)(F)F)cnc3c2-c2cccnc2)n1C has an inhibition of 2.54%.
In the case of COc1cc(OC)c2ccc(=O)oc2c1C(CC(=O)N1CCOCC1)c1ccc2c(c1)OCO2 (stereo not given), the inhibition was 11.3%.
Work on CCCc1cc(=O)[nH]c(SCCOc2ccc(Cl)cc2)n1 yielded an inhibition of 3.09%.
Compound CCN=C(NCC)SC1CC(=O)N(c2ccccc2)C1=O (stereo not given) has an inhibition of 0.73%.
Cn1cnc(S(=O)(=O)Nc2ccc(C(F)(F)F)cc2)c1 gave an inhibition of 8.69%.
Work on COc1ccc(S(=O)(=O)Nc2ccc(C(F)(F)F)cc2)cc1OC yielded an inhibition of 8.66%.
For Cc1cc(NC(=O)CN2CCCCC2C)no1 (stereo not given), the inhibition was 15.1%.
With Cc1ccc(NC(=O)CCC(=O)N/N=C/C=C/c2ccccc2)cc1 the inhibition was 16.5%.
CC1=NNC(=O)C1CC(=O)N/N=C/C(Br)=C/c1ccccc1 (stereo not given) showed an inhibition of 15.5%.
CC(=C/c1ccccc1)/C=N/NC(=O)CSc1nc(C)cc(C)n1 was tested, and the inhibition was 22.8%.
Compound CC(/C=N/NC(=O)CSc1nc(C)cc(C)n1)=C\c1ccccc1 has an inhibition of 11.7%.
COc1ccccc1/C=C\C=N\NC(=O)CCn1nnc2ccccc21 showed an inhibition of 4.22%.
In the case of CC1=NNC(=O)C1CC(=O)N/N=C/C=C/c1ccccc1 (stereo not given), the inhibition was 19.3%.
With COc1ccccc1/C=C/C=N/NC(=O)CC1C(=O)NN=C1C (stereo not given) the inhibition was 13.6%.
CC1C(=O)NN=C1C(=O)N/N=C\C(Br)=C\c1ccccc1 (stereo not given) showed an inhibition of 45.9%.
With Cc1ccc(C(=O)Nc2cc(=O)n(C)c(=O)n2C)cc1C the inhibition was 1.37%.
Work on CCNC(=O)C/C(C)=N/NC(=O)C1CCCCC1 yielded an inhibition of 12.5%.
CCn1ccnc1CN(C)Cc1nc(-c2ccc(C(=O)OC)cc2)no1 showed an inhibition of 2.83%.
Work on O=C(CNS(=O)(=O)c1ccc(C(=O)N2CCOCC2)cc1)N1CCOCC1 yielded an inhibition of -0.01%.
COc1ccccc1NC(=S)N1CCC(c2nc3ccccc3o2)CC1 gave an inhibition of 2.4%.
Compound CCOC(=O)CCn1c(=S)n(CCC(=O)OCC)c2ccccc21 has an inhibition of 9.93%.
Work on COc1ccc(N2CCN(CC(O)COc3ccc([N+](=O)[O-])cc3)CC2)cc1 (stereo not given) yielded an inhibition of 4.37%.
Work on O=C(Cc1ccccc1)c1c[nH]c(C(=O)O)c1 yielded an inhibition of -7.97%.
For NC(=O)c1cccc(CC(=O)c2ccccc2)c1, the inhibition was -5.22%.
For O=c1[nH]nc(N/N=C/c2ccccc2OC(F)F)c(=O)[nH]1, the inhibition was 3.73%.
O=C(O)CCC(=O)Nc1nc2ccccc2s1 was tested, and the inhibition was 16.1%.
In the case of CC(=O)Nc1scc(C)c1-c1nc2ccccc2s1, the inhibition was -9.4%.
Cc1cccc(C)c1NC(=O)CCCSc1nc2ccccc2s1 showed an inhibition of 2.06%.
Cc1csc(NC(=O)CSCC(=O)O)c1-c1nc2ccccc2s1 showed an inhibition of 1.7%.
For O=C(NNC(=S)Nc1ccc(Br)cc1Cl)c1ccncc1, the inhibition was 21.5%.
For CCOC(=O)c1ccc(NC(=O)C2CCCN(S(=O)(=O)c3cnc[nH]3)C2)cc1 (stereo not given), the inhibition was -0.78%.
COc1ccc(CN2CCN(C(C)C)C(CCO)C2)cc1Cn1cncn1 (stereo not given) was tested, and the inhibition was 1.4%.
Work on COc1ccc(N2CCN(CCCNC(=O)C3CCC(CNc4nc(=S)[nH]c5ccccc45)CC3)CC2)cc1 (stereo not given) yielded an inhibition of 10.8%.
Compound COc1ccccc1N(CC(=O)NCCC1=CCCCC1)S(=O)(=O)c1ccccc1 has an inhibition of -1.31%.
For CC1CN(C2CCN(C(=O)c3ccccc3)CC2)CC(C)O1 (stereo not given), the inhibition was 6.07%.
With O=C(c1ccccc1F)N(Cc1ccc2c(c1)OCO2)Cc1cc2cc3c(cc2n2nnnc12)OCO3 the inhibition was 3.97%.
CCOC(=O)c1sc(=S)n(-c2ccccc2)c1N gave an inhibition of 6.93%.
Compound CCOC(=O)CSc1nc2c(sc(=S)n2Cc2ccco2)c(=O)n1-c1ccccc1 has an inhibition of 6.2%.
With CCCN(CCC)C(=O)CSc1nc2c(sc(=S)n2-c2ccc(OCC)cc2)c(=O)[nH]1 the inhibition was 30.1%.
With CCOC(=O)CSc1nc2c(sc(=S)n2-c2ccc(OCC)cc2)c(=O)[nH]1 the inhibition was 14.5%.
CCN(CC)C(=O)CSc1nc2c(sc(=S)n2-c2ccccc2)c(=O)[nH]1 showed an inhibition of 12%.
For CCOc1ccc(-n2c(=S)sc3c(=O)[nH]c(SCC(=O)C(C)(C)C)nc32)cc1, the inhibition was 37%.
CCN(CC)C(=O)CSc1nc2c(sc(=S)n2Cc2ccco2)c(=O)n1-c1ccccc1 was tested, and the inhibition was 8.29%.
O=S(=O)(c1cc(Cl)cc(Cl)c1)N1CCCC1c1nc2ccccc2s1 (stereo not given) gave an inhibition of -5.02%.
O=C(COc1ncnc2sccc12)Nc1ccc2c(c1)OCCO2 was tested, and the inhibition was 34.8%.
Work on COc1ccccc1CNC(=O)COc1ccccc1OC yielded an inhibition of 3.35%.
For Cc1cccc(NC(=O)Nc2ccc3c(c2)N(C)C(=O)CS3)n1, the inhibition was 3.25%.
For O=c1c2c(-c3ccc(Cl)cc3)csc2ncn1/N=C/c1cccc([N+](=O)[O-])c1O, the inhibition was -4.46%.
Cc1ccc(N2NC(C)(c3cccs3)NC2=S)cc1 (stereo not given) gave an inhibition of -1.38%.
For COc1cc(NC(=O)c2nccnc2N)cc(C(=O)Nc2cccc(C(F)(F)F)c2)c1, the inhibition was -5.13%.
O=C(O)c1ccc(Cn2cc(C(F)(F)F)ccc2=O)cc1 showed an inhibition of -4.03%.
With O=C(CC1Sc2ccccc2NC1=O)Nc1cccc(-c2nnc3n2CCCCC3)c1 (stereo not given) the inhibition was 3%.
O=C(CC1Sc2ccccc2NC1=O)Nc1cccnc1 (stereo not given) was tested, and the inhibition was 5.83%.
O=C(O)c1ccc(NC(=O)C2(c3ccccc3)CCCC2)cc1 showed an inhibition of 3.99%.
With COc1ccc2nc(Nc3sc4c(c3C(N)=O)CCCC4)sc2c1 the inhibition was 8.22%.
COC(=O)Nc1sc2c(c1C(N)=O)CCC(C)C2 (stereo not given) gave an inhibition of 26.4%.
For Fc1cccc2sc(Nc3nc4c(F)cccc4s3)nc12, the inhibition was 16.7%.
CC1CCc2c(sc(NC(=O)C3c4ccccc4Oc4ccccc43)c2C(N)=O)C1 (stereo not given) was tested, and the inhibition was 8.46%.
With CC(=O)c1ccc(Nc2ccc(-c3ccccc3F)nn2)cc1 the inhibition was 28.4%.
In the case of COC(=O)c1ccccc1NC(=O)C(C)c1ccc([N+](=O)[O-])cc1 (stereo not given), the inhibition was -0.59%.
For N#C/C(C(=O)NCc1ccccc1)=C1/N=C(NC(=O)c2cccs2)c2ccccc21, the inhibition was 5.68%.
CCOC(=O)C1=C(C)N=C2SCCC(=O)N2[C@@H]1c1cccs1 showed an inhibition of 3.63%.
In the case of NC(=O)CC(NC(=O)Cc1cccc2ccccc12)c1ccc(NC2CCC2)c([N+](=O)[O-])c1 (stereo not given), the inhibition was 15%.
